Sampled rows, rich in hits. Any-hit rate of the full collection: about 12%.
AmpC detergent = qHTS Inhibitors of AmpC Beta-Lactamase (assay with detergent); P00811; AmpC hydrolysis of nitrocefin, absorbance 480 nm, 0.01% Triton; Potency, µM (doses to about 114 µM), for the others: at the highest dose activity change, negative = inhibition, most hits filed as inhibitors; actives 0.041% (n = 370,000);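 also: 0% = no-compound wells and -100% = no-enzyme wells; nearly all actives have a fitted effect of over 25% in size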
Target sequence (P00811 whole entry, looked up): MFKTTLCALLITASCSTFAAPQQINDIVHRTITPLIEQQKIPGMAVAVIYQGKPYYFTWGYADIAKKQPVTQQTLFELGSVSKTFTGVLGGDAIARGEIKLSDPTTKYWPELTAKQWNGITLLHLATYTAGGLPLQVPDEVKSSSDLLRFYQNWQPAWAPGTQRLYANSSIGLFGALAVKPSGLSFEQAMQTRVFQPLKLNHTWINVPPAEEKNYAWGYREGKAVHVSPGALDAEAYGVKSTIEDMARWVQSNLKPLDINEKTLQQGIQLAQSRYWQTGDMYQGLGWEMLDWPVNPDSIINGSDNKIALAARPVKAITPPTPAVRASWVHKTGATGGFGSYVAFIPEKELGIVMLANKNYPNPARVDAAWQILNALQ
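AmpC (5.3 nM in the dispensed reagent) in 20 mM phosphate pH 7.0 with 0.01% (detergent screen) or 0.0001% Triton X-100 was preincubated with compounds for 15 min at room temperature. Nitrocefin was then added from an 800 uM solution, and hydrolysis was followed at 480 nm.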
Pf growth 48h = Primary qHTS for delayed death inhibitors of the malarial parasite plastid, 48 hour incubation; P. falciparum luciferase growth in erythrocytes, 48 h; Potency, µM (doses to about 28.7 µM), for the others: top-dose activity change, negative = inhibition, most hits filed as inhibitors; actives 5.9% (n = 310,000); AID 504832, 2011; also: % is scaled to controls: 0 for no effect and ±100 for the full control effect
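Parasite viability was followed by luminescence of a genomically integrated firefly luciferase. Cultures held 0.1% parasitemia at 2% hematocrit (final), incubated under 5% CO2 at 37 C.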
SARS PLP yeast = qHTS of Yeast-based Assay for SARS-CoV PLP; S. cerevisiae expressing SARS-CoV PLpro, growth rescue; Potency, µM (doses to about 32.9 µM), for the others: at the top dose activity, positive = growth rescue, hits mostly activators; actives 0.19% (n = 330,000); calls by dose curve; also: 0% is about no effect; nearly all actives have a fitted effect of over 55% in size
Pf growth 96h = Primary qHTS for delayed death inhibitors of the malarial parasite plastid, 96 hour incubation; Potency, µM (doses to about 28.7 µM), for inactives: top-dose activity change, negative = inhibition, usual class: inhibitors; AID 504834, 2011; actives 6.9% (n = 320,000); P. falciparum luciferase reporter growth, 96 h; also: % is scaled to controls: 0 for no effect and ±100 for the full control effect
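P. falciparum expressing integrated firefly luciferase grown in erythrocytes (2% hematocrit, 0.05% parasitemia final) with compounds for 96 hours at 37 C, 5% CO2. Growth inhibition read as loss of luminescence after adding luciferase detection reagent.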
Sm TGR block = qHTS Assay for the Inhibitors of Schistosoma Mansoni Peroxiredoxins. Schistosoma mansoni thioredoxin glutathione reductase (TGR), Q962Y6. purified TGR, DTNB reduction, TNB absorbance 405 nm. Potency, µM (top dose mostly 114 µM), without a hit: top-dose activity change, negative = inhibition, most hits filed as inhibitors. actives 3% (n = 360,000); also: % is scaled to controls: 0 for no effect and ±100 for the full control effect; nearly all actives have a fitted effect of over 60% in size
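First, TGR (20 nM dispensed) and NADPH were mixed with compound. Second, a 15 min room-temperature incubation followed. Third, further NADPH and then DTNB were added to start the reaction. Finally, TNB absorbance was monitored kinetically.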
AmpC no deterg = qHTS Inhibitors of AmpC Beta-Lactamase (assay without detergent); AmpC nitrocefin hydrolysis, absorbance 480 nm, 0.0001% Triton; AID 485341, 2010; actives 0.52% (n = 330,000); Potency, µM (titrated, usually from 57.1 µM), for inactives: top-dose activity change, negative = inhibition, usual class: inhibitors;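 also: plate controls were no compound for no effect and no enzyme for full effect; nearly all actives have a fitted effect of over 20% in size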
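AmpC (5.3 nM in the dispensed reagent) in 20 mM phosphate pH 7.0 with 0.01% (detergent screen) or 0.0001% Triton X-100 was preincubated with compounds for 15 min at room temperature. Nitrocefin was then added from an 800 uM solution, and hydrolysis was followed at 480 nm.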
* = called active by the depositor. Unless noted, calls follow the shape of the dose curve; as a rule, active = well fitted curve in the direction sought with a large enough effect; inconclusive = small, poorly fitted or top-dose-only effect, or another doubt; inactive = no such curve, though single readings can be large; an effect the other way counts as inactive or inconclusive. Potency is read from the fitted curve at half-maximal effect.

`COc1ccc(-n2ncc(C(=O)NCCc3ccsc3)c2C2CCN(C(=O)OC(C)(C)C)CC2)cc1` gave AmpC detergent 21.8% and Sm TGR block 8.5%.
COc1cc2c(C(=O)N(C)c3cc(Cl)ccc3OC)cn(CC(C)C)c(=O)c2cc1OC was read as AmpC detergent -4.3% and Sm TGR block -2.7%.
`O=C(CNC(=O)c1ccco1)N/N=C/c1ccccc1[N+](=O)[O-]` gave AmpC detergent 3.4%, Pf growth 48h 8.3%, SARS PLP yeast -0.5%, Pf growth 96h 0.928µM*, Sm TGR block -1.7% and AmpC no deterg -34.6%.
COc1cc(CN(C)CC(=O)c2[nH]c(C)c(C(C)=O)c2C)ccc1OC(F)F was read as AmpC detergent -3.2%, Pf growth 48h inconclusive, SARS PLP yeast 10.4%, Pf growth 96h inconclusive, Sm TGR block 22.4µM* and AmpC no deterg -5.0%.
Screening Cn1c(=O)[nH]c(=O)c2c1nc(NN)n2CCOc1ccccc1 returned AmpC detergent inconclusive, SARS PLP yeast 0.4%, Pf growth 96h inconclusive, Sm TGR block 0.0% and AmpC no deterg -11.4%.
`CS(=O)(=O)c1ccc2nc(NC(=O)CCNC(=O)c3ccc([N+](=O)[O-])cc3)sc2c1` gave AmpC detergent -16.6%, Pf growth 48h inconclusive, SARS PLP yeast -2.3%, Pf growth 96h 0.738µM*, Sm TGR block -13.5% and AmpC no deterg -13.2%.
`COc1ccc(C(=O)CN2C(=O)NC3(CCc4ccccc43)C2=O)cc1` (centres undefined) gave AmpC detergent -13.8%, Pf growth 48h 81.4%, SARS PLP yeast 0.7%, Pf growth 96h 0.2%, Sm TGR block -0.4% and AmpC no deterg -26.9%.
For CC1=C(C(=O)Nc2ccccc2)C(c2ccccn2)n2ncnc2N1 (centres undefined) the results were AmpC detergent -2.5%, Pf growth 48h -0.1%, Pf growth 96h 0.1% and Sm TGR block -6.0%.
Screening COC(=O)C1=C(C)N(Cc2ccccc2)C(=NCc2cccc(Cl)c2)N[C@H]1c1ccccc1 returned AmpC detergent inconclusive, Pf growth 48h 4.5%, SARS PLP yeast -9.3%, Pf growth 96h inconclusive, Sm TGR block 9.9% and AmpC no deterg 56.1%.
For CC(C(=O)Nc1ccccc1C(F)(F)F)n1nc(-c2ccccc2)c2c(c1=O)CCCC2 (centres undefined) the results were AmpC detergent 1.3% and Sm TGR block -4.2%.
`Cc1cnc(C(=O)OCC(=O)Nc2cc(Cl)ccc2C#N)cn1` gave SARS PLP yeast 15.1% and AmpC no deterg -15.5%.
CC(=O)c1cccc(NC(=O)Nc2sc3nc4n(c(=O)c3c2C)CCC(C)CC4)c1 (centres undefined) was read as AmpC detergent 3.8% and Sm TGR block 5.3%.
`CCCCc1nn2c(=O)cc(COC(=O)c3ccc(NC(=O)C4CCCCC4)cc3)nc2s1` gave AmpC detergent 17.6% and Sm TGR block 0.3%.
Screening COc1cc2c(cc1OC)CN(C(=O)c1cc(C3CC3)nn1-c1ccccc1)CC2 returned AmpC detergent -21.4%, Pf growth 48h inconclusive, SARS PLP yeast 6.5%, Pf growth 96h 5.86µM*, Sm TGR block -12.0% and AmpC no deterg 78.5%.
`COc1ccccc1NC(=O)CC(NCc1ccccc1)C(=O)O` (centres undefined) gave AmpC detergent inconclusive, Pf growth 48h 2.3%, SARS PLP yeast -0.3%, Pf growth 96h 2.62µM*, Sm TGR block -11.6% and AmpC no deterg -9.6%.
Screening CCOc1cc(N2CCOCC2)c(OCC)cc1NC(=O)CSc1ccccc1C(=O)O returned AmpC detergent inconclusive, Pf growth 48h inconclusive, SARS PLP yeast 10.6%, Pf growth 96h 9.28µM*, Sm TGR block -10.4% and AmpC no deterg -22.2%.
CS(=O)(=O)c1cccc(C(=O)Nc2ccc(S(=O)(=O)N3CCCCC3)cc2)c1 was read as AmpC detergent -10.7%, Pf growth 48h inconclusive, SARS PLP yeast -3.2%, Pf growth 96h 9.28µM*, Sm TGR block -4.6% and AmpC no deterg -23.6%.
For Cc1cccc(-n2c(=O)c3c(c4cc(C)ccc4n3C)n(CC(=O)Nc3ccc(C)cc3C)c2=O)c1 the results were AmpC detergent 12.0% and Sm TGR block 26.0%.
Screening CN(C)S(=O)(=O)c1cccc(NC(=O)COC(=O)/C=C/c2ccc3c(c2)OCO3)c1 returned AmpC detergent 4.1%, Pf growth 48h 82.2%, SARS PLP yeast 0.1%, Pf growth 96h 14.8%, Sm TGR block 5.4% and AmpC no deterg -49.4%.
`Cc1cccc(N=C2NN=C(c3ccc4c(c3)OCCO4)CS2)c1` gave AmpC detergent 5.0%, Pf growth 48h -82.6%, SARS PLP yeast 2.5%, Pf growth 96h -81.8%, Sm TGR block -1.5% and AmpC no deterg -37.7%.
Screening COCC(COCCCNC(=O)Nc1ccc(Br)cc1)OC (centres undefined) returned AmpC detergent -2.8%, Pf growth 48h 1.4%, SARS PLP yeast -5.4%, Pf growth 96h 35.1%, Sm TGR block 6.9% and AmpC no deterg 10.8%.
`O=C(NC1CC2CCC(C1)N2Cc1nnnn1Cc1ccco1)NC12CC3CC(CC(C3)C1)C2` (centres undefined) gave AmpC detergent inconclusive, Pf growth 48h 11.7µM*, SARS PLP yeast -0.7%, Sm TGR block inconclusive and AmpC no deterg 17.3%.
Screening CN1C(=O)Cc2cc(S(=O)(=O)N3CCOCC3)ccc21 returned AmpC detergent -14.5%, Pf growth 48h -7.7%, SARS PLP yeast -21.5%, Pf growth 96h 4.65µM*, Sm TGR block -11.4% and AmpC no deterg 80.8%.
Cc1csc(NC(=O)c2c(-c3c(F)cccc3Cl)noc2C)n1 was read as AmpC detergent -15.6%, Pf growth 48h 11.7µM*, SARS PLP yeast 5.2%, Pf growth 96h inconclusive, Sm TGR block -6.7% and AmpC no deterg -22.6%.
For Cc1c(C(=O)NCc2cccc(Cl)c2)sc2nc[nH]c(=O)c12 the results were AmpC detergent -7.1% and Sm TGR block 5.2%.
Screening COC(=O)c1cn(-c2ccccc2)nc1-c1ccccc1 returned AmpC detergent inconclusive, SARS PLP yeast -0.4%, Pf growth 96h -3.9%, Sm TGR block 0.3% and AmpC no deterg -2.5%.
Screening CCC(=O)N1CCc2cc(Br)cc(S(=O)(=O)CCC(=O)N(C)c3cccc(C)c3)c21 returned AmpC detergent inconclusive, Pf growth 48h 11.7µM*, SARS PLP yeast -3.2%, Pf growth 96h 5.22µM*, Sm TGR block inconclusive and AmpC no deterg 21.4%.

From PubChem BioAssay
